Screens as filed in PubChem.
The list is a sample of the results.
aSyn UTR act: Activators via SNCA 5'UTR binding, MLPCN; alpha-synuclein 5'UTR reporter, activators screen; activity score, % (tested at 7.5 µM), hits read low; 300,000 tested, 7.1% active; AID 1814; in the data active = activity score below about -60%
Numbers without * were called inactive.

SMILES	aSyn UTR act
Fc1ccc(Nc2ccnc(Nc3ccc(F)cc3)n2)cc1	-93*
CSc1ccc(-c2nnn(Cc3ccccn3)n2)cc1	-146*
COC(=O)N1N=C(c2ccc(Br)cc2)CC1(O)C(F)(F)F (stereo not given)	-126*
C(=N\Nc1nc2ccccc2s1)/c1ccccn1	101
CCCOC1CCCN(C(=O)CCc2nnc(Cc3cccc(C)c3)o2)C1 (stereo not given)	-164*
Cc1ccc(-n2cc3c(=O)n(C)c(=O)n(C)c3c2)cc1C	-107*
O=C(Nc1nnc(-c2cccc(F)c2)s1)Nc1ccccc1F	-98*
Cc1ccc(C2CC(c3ccco3)=NN2S(C)(=O)=O)cc1 (stereo not given)	-63*
CCC(Oc1ccccc1)C(=O)Nc1ccc(-c2nnc(-c3ccco3)o2)cc1 (stereo not given)	-97*
COc1ccc(OCCNC(=O)c2ccc(C)cc2)cc1	-79*
Cc1nc(SCc2cccc(C(=O)O)c2)nc2c1CCCC2	59
Nc1nc(CSC(=S)N2CCOCC2)nc(Nc2ccccc2)n1	-131*
Cc1nn(Cc2ccccc2Cl)c2sc(C(=O)NCCCn3ccnc3)cc12	-105*
S=C(N/N=C/c1ccc(Cl)cc1)N1CCOCC1	-69*
Cc1ccc(C(=O)Nc2cccc(-c3ccc(N4CCOCC4)nn3)c2)cc1[N+](=O)[O-]	-76*
Cc1cc(C)n(-c2nc(-c3ccccc3)cs2)n1	-89*
Cc1cc(C(=O)Nc2ccc3c(c2)CCC3)ccc1[N+](=O)[O-]	-187*
CCOc1ccc(/C=C/C(=O)Nc2ccccc2C(F)(F)F)cc1	-76*
Cc1cc(C)nc(NC(=O)/C=C/c2ccccc2Cl)c1	-185*
COc1ccc(/C=N/NC(=O)c2ccoc2C)cc1OC	-73*
Brc1csc(/C=N/Nc2nc3ccccc3s2)c1	-275*
Cc1cc(-c2nc3ncccc3o2)ccc1N	-111*
C=CCn1c(O)c(N=NC(=S)Nc2ccc(OC)c(Cl)c2)c2ccccc21	61
CC(=O)Nc1ccc2nc(NC(=O)c3ccc([N+](=O)[O-])o3)sc2c1	-100*
Cn1c(C(=O)NCc2ccccn2)cc2c(=O)n3ccccc3nc21	-89*
SMILES	aSyn UTR act
CCC(C)NC(=O)c1cc2cc3ccc(OC)cc3nc2o1 (stereo not given)	-147*
S=C(N/N=C/c1ccc2ncccc2c1)Nc1cccnc1	59
Cc1cccc(OCC(=O)Nc2cccc3nsnc23)c1	-82*
COc1ccc(NC(=O)C#Cc2ccccc2)cc1OC	-212*
COc1ccc(-n2nc(C(=O)NCC(=O)N3CCN(c4ccc(F)cc4)CC3)c3ccccc3c2=O)c(OC)c1	-65*
O=C(N/N=C/c1ccc(Br)o1)c1ccc2c(c1)OCCO2	-123*
C=CCn1c(=S)[nH]c2nc3c(cc2c1=O)CCCC3	-92*
COc1ccc(O)c(/C=C(\C#N)C(=O)Nc2cccnc2)c1	-80*
Brc1ccc(-c2ncc3ccccn23)cc1	-130*
CC(C)C(=O)Nc1cccc(NC(=O)c2cc3ccccc3o2)c1	-108*
Nc1c2ccccc2nc2ccccc12	89
CCOc1ccccc1CNC(=O)C1CCN(c2nnc(C)c3c(C)n(-c4ccc(C)cc4)nc23)CC1	78
N#Cc1ccc(OCc2noc(-c3ccsc3)n2)cc1	-81*
Cn1ncc([N+](=O)[O-])c1C(=O)Nc1ccc(-c2nc3ccccc3[nH]2)cc1	-159*
CCOc1cccc2sc(N(CCCN(C)C)C(=O)c3ccc(S(=O)(=O)N(C)Cc4ccccc4)cc3)nc12	56
c1ccc(OCCOc2ncnc3sccc23)cc1	-126*
O=C(Nc1ccc(OC(F)(F)F)cc1)c1ccc2nccnc2c1	-112*
O=c1[nH][nH]c(C(F)(F)F)c1C=Nc1ccc(Cl)cc1	-71*
Cc1cc(C(=O)CSc2nnnn2-c2ccccc2)c(C)n1CC1CCCO1 (stereo not given)	-105*
C/C(=N\Nc1cccc(C(=O)O)c1)c1cc2ccccc2o1	-66*
S=C(NCc1ccccn1)Nc1ccccc1	-86*
COc1cccc(C(=O)Nc2ccc(-c3nnc(-c4ccco4)o3)cc2)c1	-127*
O=C(NC12CC3CC(CC(C3)C1)C2)c1ccc([N+](=O)[O-])o1	-200*
COc1ccc(-c2cc(C(=O)Nc3cccnc3)no2)cc1OC	-187*
Cc1ccc(NC(=O)CC2SCCNC2=O)cc1Cl (stereo not given)	-143*
SMILES	aSyn UTR act
COCCNC(=O)C(c1ccncc1)N(C(=O)c1sc(C)nc1C)c1cccc(C)c1 (stereo not given)	-90*
COc1ccc(NN=Nc2ccc([N+](=O)[O-])cc2)cc1	-240*
CN(C)C=Nc1ccc2nn(-c3ccccc3)nc2c1	-211*
CC(/C=C/c1ccc(N(C)C)cc1)=N\N=C1\NC(=O)CC(C(=O)Nc2ccccc2)S1 (stereo not given)	-73*
CN(C)c1ccc(C(=O)c2ccc(N(C)C)c3ccccc23)cc1	89
COC(=O)COc1ccc(Cl)cc1C1Nc2ccccc2C(=O)N1c1ccc(OC)cc1 (stereo not given)	-88*
CC(O)CNc1nc2sc3c(c2c(=O)n1Cc1ccco1)CCCCC3 (stereo not given)	-103*
Cn1cccc1C(=O)OCc1ccc(C(C)(C)C)cc1	-141*
Cc1ccc(-c2onc3ccc(C4OCCO4)cc23)cc1	-100*
O=c1c2cnn(-c3ccccc3)c2ncn1CCc1ccccc1	-114*
O=c1[nH]c(/C=C/c2cccc3ccccc23)nc2ccccc12	-104*
CCC(C)(C)c1ccc(OCCCC[n+]2cccc(C)c2C)c(C(C)(C)CC)c1	101
CCCN1CCC(=NNc2ccc(C(=O)O)cc2)CC1	-113*
CCOC(=O)Cc1csc(NC(=O)c2cnc3sc(C)cn3c2=O)n1	-112*
CCOc1ccc(NC(=O)c2ccccc2OCC(=O)c2ccccc2)cc1	-83*
Cc1ccccc1OCC(=O)NC1CCCCCCC1	-65*
Cc1ccsc1/C=N/NC(=O)c1ccco1	-81*
CCN(CC)c1ccc(C(=O)Nc2cccc(F)c2)cc1	-77*
O=C(c1ccccc1-c1nc(-c2ccc(Cl)cc2)no1)N1CCCC1	-251*
Cc1cc(C)nc(SC/C=C/c2ccccc2)n1	-89*
Cc1ccc(-c2cnc(N)n2C)cc1C	-71*
CCN(CC)CCNC(=O)c1ccc2c(c1NCCO)C(=O)c1ccccc1C2=O	96
Cc1cccc(NC(=S)N=Nc2c(O)n(C)c3ccc(S(=O)(=O)N4CCOCC4)cc23)c1	83
CSc1nsc(SCC(=O)Nc2nc3ccc(C)cc3s2)n1	-84*
CCCN(CCC)S(=O)(=O)c1ccc(C(=O)Nc2nnc(-c3cc(OC)cc(OC)c3)o2)cc1	82
SMILES	aSyn UTR act
CC(C)N(Cc1nccn1C)C(=O)CCc1nnc(CCCc2ccccc2)o1	-120*
O=C(CC1CCCC1)Nc1ccc(Br)cc1	-138*
COc1ccc(C/C(=N\O)c2ccc(OC)cc2)cc1	-89*
COC(=O)C1C(=O)c2c([nH]c(C(=O)OC3CCCC3)c2C)CC1C (stereo not given)	-131*
Cc1nc(NC(=O)c2oc3ccccc3c2C)sc1C(=O)N(C)C	-193*
COc1ccc(Nc2nc(-c3cccnc3)cs2)c(OC)c1	-175*
Cc1ccc(NC(=O)C(=O)NCC2CCCO2)cc1C (stereo not given)	-96*
Cc1cc2n(n1)SC(Nc1ccc(F)c(Cl)c1)N2 (stereo not given)	-77*
CNC(=S)Nc1cccc(-c2cnc3ccccc3n2)c1	-144*
COCCCNc1nnc(Cc2ccc(Cl)cc2)c(=O)[nH]1	66
